Reference: PubChem BioAssay (NCI)
The panel holds about 83,000 compounds, 20% with a hit somewhere; the sample as a whole holds those more often.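 Values shown are percent growth following 48 h exposure of cells in 96-well plates to a single concentration of compound; below 10 was considered active.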 Active and inactive are the calls of the source.

How the values were obtained:
Assay in all cases: NCI-60 one-dose screen, 48 h (100 = growth as untreated, 0 = no growth, -100 = all killed)
SK-MEL-2 melanoma = conditions: 10 µM unless noted
EKVX NSCLC = conditions: 10 µM unless noted
SN12C renal = conditions: 10 µM unless noted
UO-31 renal = conditions: 10 µM unless noted
TK-10 renal = conditions: 10 µM unless noted
ACHN renal = conditions: 10 µM unless noted
CAKI-1 renal = conditions: 10 µM unless noted
A498 renal = conditions: 10 µM unless noted
CCRF-CEM leukemia = conditions: 10 µM unless noted
MOLT-4 leukemia = conditions: 10 µM unless noted
SR leukemia = conditions: 10 µM unless noted
RPMI-8226 leukemia = conditions: 10 µM unless noted
OVCAR-8 ovarian = conditions: 10 µM unless noted
OVCAR-5 ovarian = conditions: 10 µM unless noted
OVCAR-4 ovarian = conditions: 10 µM
IGROV1 ovarian = conditions: 10 µM unless noted
OVCAR-3 ovarian = conditions: 10 µM unless noted
HS 578T breast = conditions: 10 µM unless noted
NCI/ADR-RES ovarian = conditions: 10 µM unless noted

Measured: growth

C#C[C@]1(O)CC[C@H]2[C@@H]3CC=C4c5nc(Nc6ccc(OC)cc6OC)sc5CC[C@]4(C)[C@H]3CC[C@@]21C
active: SK-MEL-2 melanoma -10.1% | A498 renal -56% | MOLT-4 leukemia 4.56% | SR leukemia 5.67% | RPMI-8226 leukemia -26.1% | HS 578T breast -12.7%
inactive: EKVX NSCLC 24.7% | SN12C renal 37.6% | UO-31 renal 13.2% | TK-10 renal 51.3% | ACHN renal 32.6% | CAKI-1 renal 26.4% | CCRF-CEM leukemia 16.9% | OVCAR-8 ovarian 59.4% | OVCAR-5 ovarian 51.7% | OVCAR-4 ovarian 44.7% | IGROV1 ovarian 43.2% | OVCAR-3 ovarian 26.4% | NCI/ADR-RES ovarian 50.3%

COc1cc2c(O)n(CCCN3CCOCC3)c3c4cnc5cccc(c(=O)c3c2cc1OC)c54
inactive: SK-MEL-2 melanoma 45.6% | EKVX NSCLC 63.5% | SN12C renal 14.1% | UO-31 renal 30.2% | TK-10 renal 73.7% | ACHN renal 12.2% | CAKI-1 renal 30% | A498 renal 56.1% | CCRF-CEM leukemia 15.1% | MOLT-4 leukemia 11.8% | SR leukemia 20.5% | RPMI-8226 leukemia 14.8% | OVCAR-8 ovarian 39.9% | OVCAR-5 ovarian 69% | OVCAR-4 ovarian 48% | IGROV1 ovarian 60.3% | OVCAR-3 ovarian 62.9% | HS 578T breast 81.2% | NCI/ADR-RES ovarian 74.5%

CCN(CC)CC(C)Nc1ccc(C)c2sc3ccccc3c(=O)c12 (stereo not drawn)
inactive: SK-MEL-2 melanoma 116% | EKVX NSCLC 81.8% | SN12C renal 49.6% | UO-31 renal 19.5% | TK-10 renal 68.1% | ACHN renal 37.8% | CAKI-1 renal 39.3% | A498 renal 60.1% | CCRF-CEM leukemia 34.4% | MOLT-4 leukemia 24.6% | SR leukemia 33.4% | RPMI-8226 leukemia 11% | OVCAR-8 ovarian 64.2% | OVCAR-5 ovarian 68.9% | OVCAR-4 ovarian 75.9% | IGROV1 ovarian 19.1% | OVCAR-3 ovarian 77.5% | HS 578T breast 73.8% | NCI/ADR-RES ovarian 68.7%

Cc1ccc(NC(=O)N[C@@H](Cc2cc(F)cc(F)c2)C(=O)N[C@@H]2C(=O)N3CCC[C@H]3C(=O)N3CCCC[C@H]3C(=O)N[C@@H](C)C(=O)N3C[C@H](C)C[C@H]3C(=O)O[C@H]2C)cc1
active: A498 renal -1.49%
inactive: SK-MEL-2 melanoma 35.2% | EKVX NSCLC 28.2% | SN12C renal 18.1% | UO-31 renal 25.2% | TK-10 renal 47.6% | ACHN renal 23.6% | CAKI-1 renal 13.7% | CCRF-CEM leukemia 54.8% | MOLT-4 leukemia 30.9% | SR leukemia 31.3% | RPMI-8226 leukemia 20.1% | OVCAR-8 ovarian 18.5% | OVCAR-5 ovarian 34.6% | OVCAR-4 ovarian 11.3% | IGROV1 ovarian 45.9% | OVCAR-3 ovarian 19.8% | HS 578T breast 35.6% | NCI/ADR-RES ovarian 34.4%

Cc1cccc(C[C@H](NC(=O)Nc2ccc(Cl)cc2F)C(=O)N[C@@H]2C(=O)N3C[C@H](OC(=O)CCN(C)C)C[C@H]3C(=O)N3CCCC[C@H]3C(=O)N[C@@H](C)C(=O)N3C[C@H](C)C[C@H]3C(=O)O[C@H]2C)c1
active: A498 renal -11.1% | OVCAR-3 ovarian 8.87%
inactive: SK-MEL-2 melanoma 24.4% | EKVX NSCLC 47.3% | SN12C renal 12.5% | UO-31 renal 31.1% | TK-10 renal 47.8% | ACHN renal 27.5% | CAKI-1 renal 15.5% | CCRF-CEM leukemia 42.4% | MOLT-4 leukemia 27.8% | SR leukemia 28.7% | RPMI-8226 leukemia 10% | OVCAR-8 ovarian 16.8% | OVCAR-5 ovarian 32.6% | OVCAR-4 ovarian 11.4% | IGROV1 ovarian 35.6% | HS 578T breast 26.2% | NCI/ADR-RES ovarian 94.9%

Cc1ccc(NC(=O)N[C@@H](Cc2cc(F)cc(F)c2)C(=O)N[C@@H]2C(=O)N3CCC[C@H]3C(=O)N3CCOC[C@H]3C(=O)N[C@@H](C)C(=O)N3C[C@H](C)C[C@H]3C(=O)O[C@H]2C)cc1
inactive: SK-MEL-2 melanoma 40.7% | EKVX NSCLC 30.6% | SN12C renal 18.4% | UO-31 renal 28.4% | TK-10 renal 60.7% | ACHN renal 29.7% | CAKI-1 renal 16.5% | CCRF-CEM leukemia 58.3% | MOLT-4 leukemia 41% | SR leukemia 32% | RPMI-8226 leukemia 23% | OVCAR-8 ovarian 19.8% | OVCAR-5 ovarian 38% | OVCAR-4 ovarian 12.8% | IGROV1 ovarian 47.2% | OVCAR-3 ovarian 18.9% | HS 578T breast 41.9% | NCI/ADR-RES ovarian 91.5%
active: A498 renal -3.1%

Cc1ccc(C2=C/C(=C/c3ccc(Br)cc3)C(=O)N2CCc2ccc(S(N)(=O)=O)cc2)cc1
inactive: SK-MEL-2 melanoma 98.6% | EKVX NSCLC 92.8% | SN12C renal 95.9% | UO-31 renal 61.8% | TK-10 renal 110% | ACHN renal 97.7% | CAKI-1 renal 65% | A498 renal 78.5% | CCRF-CEM leukemia 104% | MOLT-4 leukemia 82.1% | SR leukemia 87.2% | RPMI-8226 leukemia 96.1% | OVCAR-8 ovarian 95.7% | OVCAR-5 ovarian 97.2% | OVCAR-4 ovarian 91.5% | IGROV1 ovarian 85.5% | OVCAR-3 ovarian 104% | HS 578T breast 93.4% | NCI/ADR-RES ovarian 89.1%
